In all, about 370,000 compounds went through this assay and about 3,300 (0.89%) were called active. The sample as a whole holds a higher share of actives than the screen did. A number with no mark means an inactive call.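 Rule for the calls: active = activation above the mean of all tested compounds plus 3 SD, computed per campaign excluding outliers beyond control limits (cut at about 13% in these data); inactive = the rest.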

We go through 58 compounds from PubChem BioAssay AID652039 (The Scripps Research Institute Molecular Screening Center, 2013).

In the experiment the target is Kallikrein-7 (Homo sapiens) (UniProt P49862). Description: proKLK7 zymogen activators, primary screen, biochemical, fluorescence intensity (AID 652039). As to conditions: purified proKLK7, EDANS-DABCYL substrate fluorescence; at 7 µM; hits give high values; 100% is mature enzyme control, 0% vehicle.
Chain of Kallikrein-7 (Homo sapiens) (P49862 whole entry, looked up): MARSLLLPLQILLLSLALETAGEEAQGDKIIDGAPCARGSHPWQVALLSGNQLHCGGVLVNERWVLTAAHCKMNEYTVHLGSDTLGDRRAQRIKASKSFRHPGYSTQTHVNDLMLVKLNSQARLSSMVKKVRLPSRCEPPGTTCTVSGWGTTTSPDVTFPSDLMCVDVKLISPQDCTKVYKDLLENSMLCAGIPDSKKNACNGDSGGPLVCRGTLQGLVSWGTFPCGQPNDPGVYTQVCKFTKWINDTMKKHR
With `CCN(CC)Cc1c(C(=O)N/N=C/c2cccc(OCc3ccc(F)cc3)c2)nnn1-c1nonc1N`, the activation was 0.38%.
As to `CCN(C(=O)[C@@H](C1CC1)[C@@H](O)c1ccc2ccccc2c1)c1ccccc1`, the activation was 0.13%.
In the case of `CC(C)Oc1cc(F)ccc1-c1cc(C(=O)Nc2cccc(Cl)c2)[nH]n1`, the activation was -0.65%.
Take `O=C(CSc1nc2c(c(=O)[nH]1)CCCC2)N1CCCCC1`: the activation was 0.8%.
As for `CN(CC1CCCO1)S(=O)(=O)c1ccc(C(=O)Nc2ccc(F)cc2)cc1` (stereo not drawn), the activation is -0.36%.
On to `Cc1ccc(S(=O)(=O)Nc2ccc(F)c(S(=O)(=O)N3CCOCC3)c2)cc1`, for which the activation was -0.78%.
Take `CCn1c(=N)c(S(=O)(=O)c2ccc(F)cc2)cc2c(=O)n3ccccc3nc21`: the activation is 3.21%.
Consider `Cc1ccc(OCC(=O)Nc2ccc3oc(=O)ccc3c2)cc1C`, for which the activation is 0.37%.
Consider `COC(=O)C1=NN(c2ccccc2)C2C(=O)N(c3ccccc3OC)C(=O)C12` (stereo not drawn), for which the activation was 20.8% (active).
As to `CCOC(=O)c1c(NC(=S)Nc2ccccc2)sc2c1CCN(C)C2`, the activation was 33.8% (active).
Turning to `C=CCN(C(=O)[C@@H](CCCC)[C@@H](O)c1ccc(Cl)cc1)c1ccccc1`, the activation is 0.33%.
The same measure for `Cc1cc(C)c(C#N)c(SCC(=O)NN2CC(=O)N(c3ccccc3F)CC2=O)n1`: 68.7% (active); for `Cc1cc(C)c2c(NC(=O)C3CC3)nn(C)c2n1`: -0.27%; for `COc1ccnc(NC(=S)N2CCN(c3ncc(C(F)(F)F)cc3Cl)CC2)c1`: 0.32%.
`CCC(Oc1ccccc1)C(=O)OCC(=O)Nc1c(C)nn(-c2ccccc2)c1C` (stereo not drawn): the activation is -0.3%.
Take `CC(=O)Nc1ccc(S(=O)(=O)NCC(=O)OCc2cc(=O)oc3ccc4ccccc4c23)cc1`: the activation was 273% (active).
`Oc1ccc2ccc3cccc[n+]3c2c1`: the activation was 16.2% (active).
Consider `CCc1nc(Nc2ccc(NC(C)=O)cc2)c2oc3ccccc3c2n1`, for which the activation was 172% (active).
Take `Cc1cccc(C)c1NC(=O)C(c1cccc(F)c1)N1CCN(C)CC1` (stereo not drawn): the activation was -0.04%.
With `CC1(C)Oc2ccc3ccc(=O)oc3c2/C(=C/NCCO)C1=O`, the activation is 0.36%.
Turning to `O=C(N1CCOCC1)N1CC[C@H]2[C@H](CCCN2Cc2ccc(F)cc2)C1`, the activation is 0.18%.
`O=C(CSc1nnc(COc2ccccc2)n1Cc1ccco1)c1ccc2ccccc2c1`: the activation was 0.09%.
The same measure for `CCOC(=O)c1c(NC(=O)NC(C)(C)C)sc2c1CCN(C)C2`: 0.12%; for `c1ccc(-c2cn3cccnc3n2)cc1`: 32.3% (active); for `CCN(CC)CCCNC(=O)c1cc2c(=O)[nH]c3ccc(C)cc3c2s1`: 23.3% (active).
Regarding `COC(=O)c1cc(C(=O)OC)cc(N2C(=O)CC(N3CCN(c4ccccc4)CC3)C2=O)c1` (stereo not drawn), the activation was -0.42%.
Regarding `CCCCN(CCCC)CC(O)Cn1c2ccccc2c(=O)c2ccccc21` (stereo not drawn), the activation was 22.1% (active).
Turning to `O=C(CCS(=O)(=O)c1ccccc1)Nc1ccc(Cl)c(Cl)c1`, the activation is 0.23%.
On to `COC(=O)C1=CN(C)C=C(C(=O)OC)C1c1ccc(Cl)cc1Cl`, for which the activation was 0.08%.
As to `O=c1[nH]c(CN2CCOCC2)nc2scc(-c3ccccc3)c12`, the activation is -0.59%.
For `Nc1nonc1-n1nnc(C(=O)N/N=C/c2cc(Br)ccc2O)c1CSC1=NCCS1`, the activation is -0.67%.
Next, `Cc1ccc(C)c(NC(=O)CCS(=O)(=O)c2ccccc2)c1`: -0.69%.
On to `Cn1cccc1C(=O)NC(=O)COC(=O)Cc1coc2ccc3ccccc3c12`, for which the activation is -3.37%.
With `O=S1(=O)c2ccc(N3CCN(Cc4ccccc4F)CC3)cc2Oc2ccccc2CN1Cc1cn(Cc2ccc(Cl)cc2)nn1`, the activation is -0.98%.
As to `COc1cccc2cc(S(=O)(=O)c3ccc(C)cc3)/c(=N/NS(=O)(=O)c3ccc(C)cc3)oc12`, the activation was 0.14%.
Consider `CC(C)[C@H](NC(=O)Nc1ccc(S(N)(=O)=O)cc1)C(=O)O`, for which the activation is -0.23%.
The same measure for `COc1ccccc1C(=O)CSc1nnc(-c2ccccn2)n1-c1ccccc1`: 0.13%; for `CC1CCCN(C(=O)c2cc(-c3ccco3)nc3ccccc23)C1` (stereo not drawn): 38.3% (active); for `CN(C)S(=O)(=O)c1cccc(C(=O)N/N=C\c2ccco2)c1`: -0.04%.
Regarding `CN(C(=O)COc1ccccc1)c1nnc(-c2ccncc2)s1`, the activation is 15.3% (active).
The same measure for `CC(C)c1ccc(C2C(C#N)=C(N)Oc3c2oc(CO)cc3=O)cc1` (stereo not drawn): 0.31%; for `O=C(Nc1cccc(Cl)c1)OC1CC2CC1[C@H]1CCCCN1[C@H]2Cc1ccccc1` (stereo partly drawn): -0.47%.
Next, `O=C(CSc1nc2ccccc2n1Cc1ccccc1Cl)N/N=C\c1c[nH]c2ccccc12`: 0.56%; `CN(CCc1ccccc1)C(=O)Cn1nc(-c2ccccc2)ccc1=O`: -0.3%.
Take `CCOC(=O)C(=O)N(Cc1ccccc1)c1ccccc1C(=O)Nc1cc(OC)ccc1OC`: the activation is 0.42%.
As for `CNc1nc(SC)nc(N(C#N)CC(=O)OC)n1`, the activation is -0.23%.
With `CN(C)Cc1c(O)ccc2c(=O)c(-c3ccccc3Cl)coc12`, the activation was 40.3% (active).
As for `O=C(NC1CCC1)c1ccc(C#CC2CC2)cn1`, the activation was 0.73%.
Take `CC1CCN(c2ccc(C(=O)O)cc2NS(=O)(=O)c2ccc(Br)s2)CC1`: the activation was 0.65%.
Consider `O=S1(=O)c2c(cccc2N2CCSCC2)Oc2ccccc2CN1Cc1cn(Cc2ccc(F)cc2)nn1`, for which the activation is -2.26%.
For the compound `COc1cc2c(cc1O)C(SC)=NC(C)(C)C2`, the activation is -0.65%.
For `COC(=O)C1CN(CC(C)C)CCS(=O)(=O)N1Cc1ccc(F)cc1` (stereo not drawn), the activation is 0.05%.
Turning to `COc1ccc(S(=O)(=O)N/N=C\c2ccc(OC)c(COc3ccc(C)cc3[N+](=O)[O-])c2)cc1`, the activation is 0.18%.
Next, `C=C(C)C1CC23C(=O)C4(C(=O)c5ccccc5)C[C@@]5(C)CCC(CC2C1(C)C)(C4=O)C35OC` (stereo partly drawn): -0.91%.
As to `CC(C)(C)OC(=O)c1c(N)n(CCCN2CCCC2=O)c2nc3ccccc3nc12`, the activation was 62.5% (active).
Next, `Cc1ccc(CCNC(=O)c2ccc3nc4ccccc4c(=O)n3c2)cc1`: -5.82%; `COc1ccc(-c2cc(-c3nnc(SCC(=O)Nc4cccc5ccccc45)n3N)[nH]n2)cc1`: 0.07%; `CN(c1ccc2nc3ccccc3c(=O)n2n1)C1CCCCC1`: 0.7%.
